Assay results taken from PubChem BioAssay (NCI).
About 79,000 compounds went through this panel and 15% of them were active in at least one assay; those are over-represented in the sample as a whole. A number with no mark means an inactive call. Activity calls are given as the source filed them. Cut-off read from the data, not from the text of the source: active = growth inhibition above about 70%; inactive = the rest.

Tests used:
[1] = NCI Yeast Anticancer Drug Screen. Data for the rad50 strain (AID 155);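 note: 0% = growth of vehicle-only cultures of the same strain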; details: S. cerevisiae rad50 strain growth inhibition; at 50.0 µM; hits give high values
How it was run: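 Cells are treated with compound, grown, and their growth is then scored against vehicle-only cultures of the same repair-deficient yeast strain.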

[2] = NCI Yeast Anticancer Drug Screen. Data for the mec2-1 strain (AID 157); details: S. cerevisiae mec2-1 strain, at 50.0 µM, hits give high values
How it was run: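 Compounds were applied to mec2-1 yeast cells. Their growth was then compared with that of vehicle-treated cultures to give growth inhibition.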

[3] = NCI Yeast Anticancer Drug Screen. Data for the sgs1 mgt1 strain (AID 161);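 note: 0% = growth of cultures given vehicle only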; details: S. cerevisiae sgs1 mgt1 strain, at 50.0 µM, hits give high values
How it was run: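 Percent growth inhibition was derived by comparing compound-exposed mutant yeast with vehicle-exposed cultures. The strain carries alterations in DNA damage repair.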

[4] = NCI Yeast Anticancer Drug Screen. Data for the cln2 rad14 strain (AID 165);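 note: 0% = growth equal to vehicle treated cultures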; details: S. cerevisiae cln2 rad14 strain, at 50.0 µM, hits give high values
How it was run: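 Strain: cln2 rad14 yeast, altered in cell cycle control and DNA damage repair. Read-out: growth inhibition vs vehicle.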

[5] = NCI Yeast Anticancer Drug Screen. Data for the bub3 strain (AID 167); details: S. cerevisiae bub3 mutant strain, at 50.0 µM, hits give high values
How it was run: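 Part of a panel of yeast mutants defective in DNA damage repair or cell cycle regulation. Each strain is grown with compound, and inhibition is calculated relative to solvent-treated cultures.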

[6] = NCI Yeast Anticancer Drug Screen. Data for the mlh1 rad18 strain (AID 175); details: S. cerevisiae mlh1 rad18 strain growth inhibition; at 50.0 µM; hits give high values
How it was run: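 A repair-deficient yeast strain is exposed to test compound, and growth is scored relative to vehicle-treated controls.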

Structure (SMILES) | growth inhibition [1] | growth inhibition [2] | growth inhibition [3] | growth inhibition [4] | growth inhibition [5] | growth inhibition [6]
O=[N+]([O-])c1sc2ccccc2c1Br | 98% (active) | 98.7% (active) | 98.8% (active) | 99% (active) | 99.1% (active) | 98.7% (active)
C=CCNC(=S)Nc1cccc(OC(=O)Nc2ccc(Cl)c(Cl)c2)c1 | -16.4% | -11.2% | -18.4% | -23.1% | 1% | -12.4%
CCn1c(=O)c2[nH]c(Br)nc2n(CC)c1=O | 1.95% | -0.6% | 5.95% | -6.85% | 0.3% | -9.45%
NC(CCS(N)(=O)=O)C(=O)O (stereo not drawn) | -9.45% | -5.3% | -1.85% | -2.7% | 5.5% | -10.9%
COc1ccc(C(=O)c2ccccc2)c(N)c1 | 11.2% | 13.1% | -2.4% | -18.9% | -17.9% | 10.4%
Cc1ccc(N=C(c2ccccc2)c2ccc([N+](=O)[O-])cc2)cc1 | -16.6% | -7.05% | -21.7% | -26.9% | 21.4% | -11.8%
COc1ccc(/C(=N\NC(=O)C(=O)NN)C(c2ccc(OC)cc2)C2(O)C(=O)Nc3ccccc32)cc1 (stereo not drawn) | -19.6% | -20.2% | -22.6% | -65.1% | 12.9% | -18.1%
O=C(NCCN1CCOCC1)c1ccc(C(=O)NCCN2CCOCC2)cc1 | 35% | 22.9% | 32.6% | 17.5% | 1.6% | 33.9%
CC(=O)c1ccc([C@H](O)[C@H](CO)NC(=O)C(Cl)Cl)cc1 | -1.1% | 0.45% | 6.95% | -57.4% | -21.6% | -16.2%
COC(O)C(=O)c1c2c(cc3c1CCC3)CCC2 (stereo not drawn) | 29.1% | 45.8% | 39.3% | 12.3% | 21.1% | 21%
CCN(CC)CCCC#CCN1CCOCC1 | -39.5% | -48.5% | -21.4% | -16.9% | -44.7% | -20.1%
OC1COC(c2ccccc2)OC1C(O)C1OC(c2ccccc2)OCC1O (stereo not drawn) | 5.3% | -3.8% | 12.2% | -38.9% | -8.2% | 10.7%
O=Cc1ccccc1[N+](=O)[O-] | 18.9% | -8.35% | 15% | 14.2% | 6.75% | 17.9%
O=C(NO)c1cc(O)c(O)c(O)c1 | -14.5% | 1.75% | -16.7% | -11.6% | -5.75% | -25.4%
C=C1C2CCC3(CCC4C5(C)CCCC4(CN(CCO)C5)C3C2)C1O (stereo not drawn) | -13.6% | -39.9% | -4.45% | 12.8% | -13.4% | -1.15%
CCC(=O)OCCC(C)C | 35.4% | 12.2% | 6.85% | -22.1% | 19.9% | 17.4%
OC(C/C=N/N=C/CC(O)(C(F)(F)Cl)C(F)(F)Cl)(C(F)(F)Cl)C(F)(F)Cl | 36% | 28.3% | 31.7% | 35.2% | 34.5% | 34.1%
C=CCCCCCCCCC(=O)N(CC#N)CC(C)C | 79.1% (active) | 82% (active) | 91.5% (active) | 76% (active) | 87.2% (active) | 91.5% (active)
CCOC1(c2ccccc2)CCNCC1 | 21.9% | -0.65% | 29.4% | 15.7% | 16.3% | 12.9%

Structure (SMILES) | growth inhibition [1] | growth inhibition [2] | growth inhibition [3] | growth inhibition [4] | growth inhibition [5] | growth inhibition [6]
Nc1ncnc2c1ncn2[C@@H]1C[C@H]1CO | -39.6% | 10.8% | -23.6% | 12.1% | 20.6% | -23.4%
O=C(N/C=C\NC(=O)Nc1cccc(Cl)c1)Nc1cccc(Cl)c1 | 40.8% | 16.1% | 15.8% | 15.8% | -1.95% | 18.8%
CC1CN=C(N(C(=O)Nc2ccc(F)c(Cl)c2)c2ccccc2)S1 (stereo not drawn) | -1.55% | 14.3% | -12.3% | 25.4% | 41.3% | -29.9%
COc1cc(C(=O)Nc2c3ccccc3nc3ccccc23)cc(OC)c1OC | -19.9% | -4.55% | 7.8% | -23.6% | -3.3% | -14.6%
OCCN(CCO)c1ccc2c(c1)Cc1cc(Br)ccc1-2 | 1.25% | 6% | -4.35% | -2.7% | 22.5% | 5.15%
O=C(Nc1ccc(Cl)cc1Cl)C(=O)C(C(=O)c1ccc2ccccc2c1)C1OC(=O)c2ccccc21 (stereo not drawn) | 13.4% | 21.6% | 2.7% | 15.9% | -12.6% | -6.45%
COC(=O)CC(=O)C=P(c1ccccc1)(c1ccccc1)c1ccccc1 | -3.2% | -4.15% | -3.15% | 6.3% | -17.5% | -2.15%
CCCCONC(N)=O | -12.2% | -11.1% | -23.4% | 7.75% | -5.15% | -5.95%
CCOC(=O)c1c(/N=C/c2ccc(N(C)C)cc2)sc2c1CCCC2 | 14.2% | 13.8% | 17.3% | 23.6% | 17.8% | 5.85%
CC(=O)OCC1OC(n2cc(I)c(=O)[nH]c2=O)C(OC(C)=O)C(OC(C)=O)C1OC(C)=O (stereo not drawn) | -29.9% | -22.1% | -12.2% | -27.4% | -29.5% | -13.2%
CCC1C(C#N)=C(O)NC(O)=C1C#N | 25.8% | 6.1% | 11.8% | 8.6% | 19.2% | -1.65%
CSCCCS/C1=C/CCCCCCCCCC1 | -1.85% | 11% | -21.9% | 14.8% | -9.35% | -38.6%
O=[N+]([O-])c1ccc(C2=Nc3ccccc3S(=O)C(c3ccccc3)C2)cc1 (stereo not drawn) | 5.3% | -27.3% | 19.9% | 3.45% | 10.7% | 20.6%
Cc1cc(N(CCC#N)CCC#N)ccc1/C=C/C(=O)Nc1cccc(Cl)c1 | 8.95% | 4.6% | 3.55% | 13.2% | 27.4% | 7.65%
COC(=O)COC(=O)C1C(C(N)=O)N(CC(=O)OC)CCN1CC(=O)OC (stereo not drawn) | 0.2% | -0.9% | -27.4% | -7.35% | -3.9% | -5.95%
N#Cc1nc(C(O)c2ccccc2)oc1N (stereo not drawn) | -6.75% | 16.4% | -7.05% | 11.8% | -10.3% | -71.1%
COc1ccc(C(=O)OCc2ccccc2CN2CCCCC2)cc1 | -4.75% | -7.25% | 11.4% | -16.3% | -14.2% | -5.6%
C/C(CC(O)(C(F)(F)F)C(F)(F)F)=N\NC(N)=S | -30.1% | -14.7% | -12.9% | 9.55% | 7.1% | -9.3%
N#CC1CNCCC1=N (stereo not drawn) | -5.75% | -3.2% | 13.4% | -1.1% | -1.55% | -6.8%
